# Source: ChEMBL document CHEMBL4513146, “CO-ADD screening of Karazin Kharkiv National University (Ukraine) compounds”
# Measured potencies and affinities stand elsewhere.
# Key:
# [1] = system: Klebsiella pneumoniae; settings: Concentration 32 ug.mL-1;; ASSAY_TEST Inhibition of Bacterial Growth; detection method Absorption (OD600); MEDIA CAMHB; plate type 384well; NBS; CORNING #3640; time 18 hr
# [2] = system: Candida albicans; settings: Concentration 32 ug.mL-1; ASSAY_TEST Inhibition of Fungal Growth; detection method Absorption (OD530)
# [3] = system: Cryptococcus neoformans; settings: Concentration 32 ug.mL-1; ASSAY_TEST Inhibition of Fungal Growth; detection method Resazurin; Absorption (OD600-OD570); plate type 384well; NBS; CORNING #3640
smiles,measurement,setting,value
O=C(CSc1nnc2c(=O)n(-c3ccc(F)cc3)ccn12)N1CCN(c2ccccc2F)CC1,Inhibition,[1],-3.8%
same,Inhibition,[2],5.18%
same,Inhibition,[3],-7.82%
COc1cccc(-n2ccn3c(-c4ccc([N+](=O)[O-])cc4)nnc3c2=O)c1,Inhibition,[1],6.14%
same,Inhibition,[2],1.66%
same,Inhibition,[3],-18.73%
Cc1ccc(-c2cc3c4nnc(SCC(=O)Nc5ccccc5Br)n4ccn3n2)cc1,Inhibition,[1],5.31%
same,Inhibition,[2],5.08%
same,Inhibition,[3],-35.04%
COc1ccc(NC(=O)Cn2nc3c(SCc4ccc(Cl)cc4)nccn3c2=O)cc1,Inhibition,[1],5.73%
same,Inhibition,[2],-0.37%
same,Inhibition,[3],-4.83%
